15 compounds from PubChem BioAssay (NCATS) can be followed below.

Results filed as inconclusive are left out. Unmarked numbers belong to inactive results. Activity calls are given as the source filed them. Unless noted, calls follow the shape of the dose curve; as a rule, active = well fitted curve in the direction sought with a large enough effect; inconclusive = small, poorly fitted or top-dose-only effect, or another doubt; inactive = no such curve, though single readings can be large; an effect the other way counts as inactive or inconclusive.

In experiment [1] the target is Retinal dehydrogenase 2 (Homo sapiens) (UniProt O94788). As to the kind of experiment: qHTS for Inhibitors of the Aldehyde Dehydrogenase Family (ALDH1A2) Confirmation screens (AID 2061314). Also: nearly all actives have a fitted effect of over 65% in size. Also: potency is read from the fitted curve at half-maximal effect. Background: In qHTS, concentration-response curves come from the screen itself.
For experiment [2], the target named is Aldehyde dehydrogenase, mitochondrial (Homo sapiens) (UniProt P05091). As to the kind of experiment: qHTS for Inhibitors of the Aldehyde Dehydrogenase Family (ALDH2) Validation screens (AID 2061302; active = well fitted inhibition curve with a large enough effect; title and protocol of this record describe different tests;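 also: plate controls were DMSO vehicle for no effect and maximal DPI positive control response for full effect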).
In experiment [3] the target is Cellular tumor antigen p53 (Homo sapiens) (UniProt P04637). Put plainly: Primary qHTS for small molecule compounds that upregulate eGFP-tagged delta133p53alpha (in C-terminal) cells. (AID 2060324).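 Also: 0% = DMSO wells and 100% = 57.5 µM 5-azacytidine.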 The method in brief: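 NCI-H358 cells pre-induced 24 h with 100 ng/ml doxycycline to express delta133p53alpha-eGFP, then dosed in doxycycline-free medium for 24 h at 37C. Fixed, Hoechst-stained; GFP intensity by laser scanning cytometry, normalized to DMSO wells.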
Chain of Cellular tumor antigen p53 (Homo sapiens) (P04637 whole entry, looked up): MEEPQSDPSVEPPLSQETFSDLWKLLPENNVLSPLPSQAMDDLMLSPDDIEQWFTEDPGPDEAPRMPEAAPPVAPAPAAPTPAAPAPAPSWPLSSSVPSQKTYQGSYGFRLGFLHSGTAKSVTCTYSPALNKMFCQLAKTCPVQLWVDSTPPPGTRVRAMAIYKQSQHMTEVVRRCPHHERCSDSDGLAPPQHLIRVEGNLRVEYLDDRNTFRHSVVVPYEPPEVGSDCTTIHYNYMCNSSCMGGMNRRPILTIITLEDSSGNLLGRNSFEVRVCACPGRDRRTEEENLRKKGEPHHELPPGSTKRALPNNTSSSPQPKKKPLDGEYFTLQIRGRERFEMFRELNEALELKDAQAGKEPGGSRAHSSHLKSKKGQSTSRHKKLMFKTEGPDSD

In experiment [4] the target is Aldehyde dehydrogenase, mitochondrial (Homo sapiens) (UniProt P05091). As to the kind of experiment: qHTS for Inhibitors of the Aldehyde Dehydrogenase Family (ALDH2) Primary screen (AID 2061308).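 Also: plate controls were vehicle for no effect and reference inhibitor for full effect; nearly all actives have a fitted effect of over 55% in size.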
Experiment [5] has as its target Retinaldehyde dehydrogenase 3 (Homo sapiens) (UniProt P47895). As to the kind of experiment: qHTS for Inhibitors of the Aldehyde Dehydrogenase Family (ALDH1A3) Validation screen (AID 2061312). Also: % is scaled to controls: 0 for no effect and ±100 for the full control effect; nearly all actives have a fitted effect of over 45% in size.
For experiment [6] the target is unchanged. As to the kind of experiment: qHTS for Inhibitors of the Aldehyde Dehydrogenase Family (ALDH1A3) Primary screen (AID 2061315).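 Also: plate controls were DMSO vehicle for no effect and reference inhibitor for full effect.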
Experiment [7] is described as follows: BET inhibitor-based combinations targeting novel dependencies in MECOM-rearranged (r) AML: MV-4-11 cell line (AID 2202233). Also: nearly all actives have a fitted effect of over 45% in size. Also: potency is read from the fitted curve at half-maximal effect. The method in brief:
(§1)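 Seeding density was 500 cells/well, and drug exposure lasted 48 hr under standard culture conditions. Read-out used CellTiter-Glo reagent with a 15 min room-temperature incubation before luminescence measurement; AUC and Z-AUC summarize the normalized responses.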

Experiment [8] is described as follows: BET inhibitor-based combinations targeting novel dependencies in MECOM-rearranged (r) AML: HNT-34 cell line (AID 2202234).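 Also: plate controls were vehicle wells for no effect and cell-free wells for full effect; nearly all actives have a fitted effect of over 35% in size.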 The method in brief: as §1
Experiment [9] in a line: BET inhibitor-based combinations targeting novel dependencies in MECOM-rearranged (r) AML: UCSD-AML1 cell line (AID 2202235). Also: nearly all actives have a fitted effect of over 40% in size. The method in brief: as §1
Experiment [10] in a line: BET inhibitor-based combinations targeting novel dependencies in MECOM-rearranged (r) AML: AML-191 cell line (AID 2202236;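 also: plate controls were vehicle wells for no effect and wells without cells for full effect; nearly all actives have a fitted effect of over 35% in size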). The method in brief:
(§2)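 Readout: CellTiter-Glo luminescence. Exposure: 48 h, 11 concentrations, 500 cells/well. Metric: AUC and within-line Z-AUC after DMSO/empty-well normalization.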

The nature of experiment [11]: BET inhibitor-based combinations targeting novel dependencies in MECOM-rearranged (r) AML: AML-194 cell line (AID 2202237; also: nearly all actives have a fitted effect of over 40% in size; also: potency is read from the fitted curve at half-maximal effect). The method in brief:
as §2

Experiment [12] can be described thus: BET inhibitor-based combinations targeting novel dependencies in MECOM-rearranged (r) AML: SET-2 cell line (AID 2202231). Also: nearly all actives have a fitted effect of over 35% in size. Also: potency is read from the fitted curve at half-maximal effect.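 As to viability: plate controls were DMSO treated cells for no effect and wells without cells for full effect.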 The note with it: SET-2 AML cells viability, CellTiter-Glo luminescence, 48 h; viability: active compounds read low, concentration not given here. The method in brief: as §2
In general terms: In ATP-based viability assays light output follows the ATP content of the culture.

Experiment [13] can be described thus: BET inhibitor-based combinations targeting novel dependencies in MECOM-rearranged (r) AML: OCI-AML3 cell line (AID 2202232). Also: nearly all actives have a fitted effect of over 35% in size. Also: potency is read from the fitted curve at half-maximal effect. The note with it: Potency: OCI-AML3 viability. The method in brief: as §2
The target in experiment [14] is Aldehyde dehydrogenase, mitochondrial (Homo sapiens) (UniProt P05091). Put plainly: qHTS for Inhibitors of the Aldehyde Dehydrogenase Family (ALDH2) Confirmatory screens (AID 2061303; active = well fitted inhibition curve with a large enough effect; title and protocol of this record describe different tests; also: % is scaled to controls: 0 for no effect and ±100 for the full control effect; nearly all actives have a fitted effect of over 45% in size).
The nature of experiment [15]: qHTS for Inhibitors of the Aldehyde Dehydrogenase Family (ALDH1A2, ALDH1A3, ALDH2, ALDH3A1) (AID 2061307). Also: % is scaled to controls: 0 for no effect and ±100 for the full control effect; nearly all actives have a fitted effect of over 50% in size.
Experiment [16] concerns the target Aldehyde dehydrogenase 1A1 (Homo sapiens) (UniProt P00352). Put plainly: qHTS for Inhibitors of the Aldehyde Dehydrogenase Family (ALDH1A1) Confirmatory screens (AID 2061316). Also: % is scaled to controls: 0 for no effect and ±100 for the full control effect; nearly all actives have a fitted effect of over 65% in size.

`O=S(=O)(c1cccc2c(I)cccc12)N1CCCNCC1`: in [1], the Potency result was “inactive”.
Consider `CC(C)N(CCC(=O)c1ccc2ccccc2c1)Cc1ccccc1`, for which the Potency in [1] is 0.0565 µM (active).
Take `CC(C)NC[C@@H](O)c1ccc(O)c(O)c1`: the Potency entry in [2] was “inactive”.
With `C/C=C/CC(C)C(O)C1C(=O)NC(CC)C(=O)N(C)CC(=O)N(C)C(CC(C)C)C(=O)NC(C(C)C)C(=O)N(C)C(CC(C)C)C(=O)NC(C)C(=O)NC(C)C(=O)N(C)C(CC(C)C)C(=O)N(C)C(CC(C)C)C(=O)N(C)C(C(C)C)C(=O)N1C` (configuration not stated), the Potency result in experiment [3], in [4], in experiment [5] and in experiment [6] was “inactive” each time.
Consider `COc1cc(-c2coc3cc(OCc4ccccc4)c(OC)c(O)c3c2=O)cc(O)c1OC`, for which the Potency result in [2] is “inactive”.
`CC(=O)Oc1ccccc1C(=O)O`: the Potency entry in experiment [3], in [2], in [5], in experiment [7], in experiment [8] and in experiment [9] was “inactive” in each case. Also, the Potency entry in [10] and in experiment [11] was “inactive” throughout.
With `O=c1cc(-c2ccccc2F)[nH]c2cc3c(cc12)OCO3`, the Potency result in experiment [3] and in experiment [5] was “inactive” in each case.
Take `Cn1cnc([N+](=O)[O-])c1Sc1ncnc2nc[nH]c12`: the Potency entry in experiment [3], in [2], in [5] and in [9] was “inactive” throughout. Besides, the Potency in [12] was 1.66 µM (active); in [11], 0.468 µM (active).
For `O=C1c2c(O)cc(O)cc2OC(c2ccc(O)c(O)c2)C1O` (configuration not stated), the Potency entry in experiment [3] and in experiment [5] was “inactive” throughout. The Potency in [13] is 23.5 µM (active); in experiment [7], 18.6 µM (active). Moreover, the outcome in experiment [9] was inactive.
The viability is a read-out of living cells in per cent, often relative to untreated cells. Turning to `CNC[C@H](O)c1cccc(O)c1`, the Potency entry in [3], in experiment [2], in experiment [5], in experiment [13], in experiment [8] and in [9] was “inactive” throughout. Further, the Potency result in experiment [11] is “inactive”. Besides, the viability in [12] is 112%.
Turning to `CCC(C)N(C)C(=O)c1cc2ccccc2c(-c2ccccc2Cl)n1` (configuration not stated), the Potency entry in experiment [3], in experiment [2], in experiment [5], in experiment [13], in experiment [7] and in [9] was “inactive” throughout. Also, the Potency entry in experiment [10] is “inactive”. The viability in experiment [12] is 102%.
Turning to `Nc1nc(OCc2ccccc2)c2[nH]cnc2n1`, the Potency entry in [3], in [2], in [5], in [9] and in experiment [11] was “inactive” each time.
Consider `CCCCC#Cc1nc(NC)c2ncn([C@@H]3O[C@H](CO)[C@@H](O)[C@H]3O)c2n1`, for which the Potency entry in experiment [3], in [14], in experiment [15], in experiment [1] and in [16] was “inactive” throughout.
With `O=c1c(-c2ccc(O)cc2)coc2cc(O[C@@H]3O[C@H](CO)[C@@H](O)[C@H](O)[C@H]3O)cc(O)c12`, the Potency result in experiment [2] was “inactive”.
For `O=c1c(-c2ccc(O[C@@H]3O[C@H](CO)[C@@H](O)[C@H](O)[C@H]3O)cc2)coc2cc(O)cc(O)c12`, the Potency result in [2] was “inactive”.
